Laboratory results from PubChem BioAssay (NCATS).
Records with an inconclusive call do not appear. Active and inactive are the calls of the source. Calls come from the whole dose curve; as a rule, active = well fitted inhibition curve with a large enough effect; inconclusive = small, poorly fitted or top-dose-only effect; inactive = no such curve, though single readings can be large or run the other way.

Each compound was assayed against N-terminal Xaa-Pro-Lys N-methyltransferase 1 (Homo sapiens) (UniProt Q9BV86) (assay: qHTS Assay for Inhibitors of N-terminal methyltransferase 1 (NTMT1): LOPAC validation of the NTMT1 SAHH-coupled ThioGlo3 Assay (AID 1347143;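 note: SAH from peptide methylation measured as thiol fluorescence via SAHH coupling and ThioGlo3; nearly all actives have a fitted effect of over 70% in size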)). Conditions: recombinant NTMT1, SAHH-coupled ThioGlo3 fluorescence; series mostly up to 114 µM; activity change, negative = inhibition: at the top concentration.
Chain of N-terminal Xaa-Pro-Lys N-methyltransferase 1 (Homo sapiens) (Q9BV86 whole entry, looked up): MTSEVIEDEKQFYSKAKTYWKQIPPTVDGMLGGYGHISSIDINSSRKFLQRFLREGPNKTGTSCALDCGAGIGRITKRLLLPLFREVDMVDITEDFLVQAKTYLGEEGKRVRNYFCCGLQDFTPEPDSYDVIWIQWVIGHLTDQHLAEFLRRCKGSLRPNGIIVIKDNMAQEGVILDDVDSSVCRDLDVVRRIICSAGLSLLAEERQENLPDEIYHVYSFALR
Description: Assay Submitter (PI): Rong Huang Ph.D, Purdue University, West Lafayette, IN 47907 The N-terminal methytransferase 1 is the first methyltransferase that methylates protein alpha-N-amines and plays an important role in regulating cell mitosis, chromatin interactions and DNA repair. It is observed to be over-expressed in various cancer patient tissues like malignant melanoma and colorectal cancer tissues. Knockdown of NTMT1 in cancer cells causes cell mitotic defects and enhances sensitivity to DNA damaging chemotherapeutics. […] These critical cellular processes in which NTMT1 is implicated, coupled with emerging links to cellular dysfunction, strengthen the inference that NTMT1 is a compelling novel anticancer target. Progress have been made in understanding the molecular properties of NTMT1 and the biological consequences of protein alpha-N-terminal methylation, but there are no specific small molecule probes available for NTMT1 to fully characterize its MTase activity. To address this unmet need, a panel of assay is created and established to enable quantitative high-throughput screening (qHTS) for novel, potent, and selective small molecule NTMT1 inhibitors. Two orthogonal qHTS that use different reagents (ThioGlo vs. MTaseGlo) are developed for primary robotic screening against the NCATS chemical library of more than 400,000 small molecules. Identified inhibitors are reacquired, validated, and further characterized. […] A pilot screen against the LOPAC library of 1280 compounds is carried out to assess performance of the optimized qHTS in 1536-well plate format. Early Translation Branch (ETB) National Center for Advancing Translational Sciences (NCATS) National Institute of Health (NIH)
Materials: NTMT1 enzyme, substrate SPKRIA, control peptide RCC1-6 is provided by the Huang laboratory. ThioGlo3 Assay: In brief, 125nM NTMT1 enzyme was dispensed into a 1536-well assay plate with Aurora Discovery BioRAPTR Flying Reagent Dispenser (FRD, Beckton-Dickenson). Compounds (at various concentration) or 1uM RCC1-6 (SPKRIA) control were transferred to the assay plate using the Kalypsys 1536-pintool apparatus. After 1 min of room temperature incubation, 1uL of substrate (100uM SAM, 10uM SAHH, 15uM ThioGlo3) was added to the wells bringing the final assay volume to 4uL. Initial (background) fluorescence readout (EX: 340nm, EM: 450nm) was then detected using the PerkinElmer ViewLux microplate imager and a final fluorescence readout was taken after 30 min of room temperature incubation. The data was normalized to the background fluorescence.
% is set by controls: 0 for no effect and ±100 for the full control effect; potency is the fitted concentration of half-maximal effect.

| Compound | activity change, negative = inhibition | Potency |
| --- | --- | --- |
| CC[C@H](NC(=O)c1c(C)c(-c2ccccc2)nc2ccccc12)c1ccccc1 | -6.95% (inactive) | – |
| CCCCCC(O)CCCC(=O)O (stereo not given) | -16.3% (inactive) | – |
| CCCCCCCCCCC(C)(C)C(=O)Nc1c(OC)cc(OC)cc1OC | -15.5% (inactive) | – |
| c1ccc(C(NCc2cccnc2)(c2ccccc2)c2ccccc2)cc1 | 11.1% (inactive) | – |
| O=c1onc2cnc3ccccc3n12 | – | 56.2 µM (active) |
| Cc1nc2c(OCc3ccccc3)cccn2c1CC#N | -16.3% (inactive) | – |
| CNc1cc(NS(=O)(=O)c2ccc(N)cc2)nc(NC)n1 | -17.9% (inactive) | – |
| CC(N)(Cc1ccc(O)c(O)c1)C(=O)O (stereo not given) | – | 56.2 µM (active) |
| c1ccc(C(NCCNC(c2ccccc2)c2ccccc2)c2ccccc2)cc1 | -18% (inactive) | – |
| O=C1Nc2ccc(I)cc2/C1=C/c1cc(Br)c(O)c(Br)c1 | – | 56.2 µM (active) |
| CC(N)=O | 9.72% (inactive) | – |
| NC(=O)c1ccccc1 | -10.1% (inactive) | – |
| N=S(=O)(O)Cc1noc2ccccc12 | -3.1% (inactive) | – |
| CN(C)C(=O)/N=N/C(=O)N(C)C | – | 7.08 µM (active) |
| Cc1nc(N=Nc2cc(S(=O)(=O)O)c3cc([N+](=O)[O-])cc(S(=O)(=O)O)c3c2)c(COP(=O)(O)O)c(C=O)c1O | – | 56.2 µM (active) |
| Oc1cc2c(cc1O)C(c1ccccc1)CNCC2 (stereo not given) | – | 44.7 µM (active) |
| CCCCCCCCCC(=O)NC(CN1CCOCC1)[C@H](O)c1ccccc1 (stereo not given in full) | -25.4% (inactive) | – |
| CCSC(=N)N | -7.25% (inactive) | – |
| CC#CCOC(=O)c1c(C)nc2sc3c(c2c1N)CCC(O)C3 (stereo not given) | – | 56.2 µM (active) |
| COc1ccc(NC(=O)c2ccc(-c3ccc(-c4noc(C)n4)cc3C)cc2)cc1N1CCN(C)CC1 | -3.94% (inactive) | – |

| Compound | activity change, negative = inhibition | Potency |
| --- | --- | --- |
| c1ccc(C2CN3CCSC3=N2)cc1 (stereo not given) | -15.3% (inactive) | – |
| C=CC[C@H](N)C(=O)O | -4.97% (inactive) | – |
| Cc1cccc(C2CN(C)CCc3c2cc(O)c(O)c3Cl)c1 (stereo not given) | – | 56.2 µM (active) |
| CC(O)C(O)[C@H]1CNc2nc(N)[nH]c(=O)c2N1 (stereo not given in full) | – | 28.2 µM (active) |
| O=c1cc(O)cc(/C=C/c2ccc(O)c(O)c2)o1 | – | 44.7 µM (active) |
| O=c1[nH]c(=O)c2nc3ccccc3nc2[nH]1 | – | 56.2 µM (active) |
| COc1ccccc1N1CCN(CCCCN2C(=O)c3ccccc3C2=O)CC1 | 145% (inactive) | – |
| COc1ccc(CCn2nnnc2C2(c3ccc(C)cc3)CC2)cc1 | -12.7% (inactive) | – |
| CN1Cc2sccc2C(c2ccc(O)c(O)c2)C1 (stereo not given) | – | 39.8 µM (active) |
| N[C@H](C(=O)O)[C@H]1C[C@@H]1C(=O)O | -4.26% (inactive) | – |
| N=C(N)SCCN | 552% (inactive) | – |
| N[C@@H](CS(=O)O)C(=O)O | -19.9% (inactive) | – |
| O=C(O)c1cccnc1C(=O)O | -21.3% (inactive) | – |
| C=CCn1c(=O)c2c(nc(-c3ccc(S(=O)(=O)O)cc3)n2C)n(C)c1=O | – | 15.8 µM (active) |
| Fc1ccc(CN(C2=NCCN2)c2c(Cl)cccc2Cl)cc1 | -19.3% (inactive) | – |
| Cc1cc(Cn2cnc3c2C[C@@H](C(=O)O)N(C(=O)C(c2ccccc2)c2ccccc2)C3)ccc1N | -30.1% (inactive) | – |
| NC(N)=NC(N)=Nc1ccccc1 | -2.1% (inactive) | – |
| COc1ccc2c(c1)c(CC(=O)O)c(C)n2C(=O)c1ccccc1 | -18.6% (inactive) | – |
| CC1CNCCN1S(=O)(=O)c1cccc2cnccc12 (stereo not given) | -10.2% (inactive) | – |
| COc1ccc(C(=O)NCc2cccnc2)cc1C(=O)NCc1cccnc1 | -1.16% (inactive) | – |
